Bioassay records: PubChem BioAssay, National Center for Advancing Translational Sciences (NCATS)
Many of the other results were omitted from the sample, so hits are more common in it than they were.
APE1 inh = APE1 (human) endonuclease inhibition; recombinant APE1, TAMRA/BHQ-2 abasic DNA cleavage fluorescence; Potency, µM (highest dose often 65.8 µM), usual class: inhibitors; 350,000 tested, 0.35% active; note: nearly all actives have a fitted effect of over 55% in size
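Readout is kinetic fluorescence (ex 525, em 598 nm) from cleavage of 50 nM TAMRA/BHQ-2 THF abasic duplex by 0.75 nM APE1, compound added 15 min beforehand at RT.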
GCN5L2 inh = GCN5L2 (KAT2A) acetyltransferase inhibition; Q92830; GCN5L2 HAT assay, ThioGlo1 CoA-SH fluorescence; Potency, µM (series often up to 58.9 µM), most hits filed as inhibitors; 390,000 tested, 0.21% active
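Preincubate 20nM GCN5L2 with compound 15 min, RT → add 50uM ThioGlo1 + 75uM H3(1-25) + 70uM acetyl-CoA → read fluorescence 0 and 20 min. Primary qHTS; fluorescent artifacts likely.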
KDM4E inh = JMJD2E (human) inhibition; JMJD2E catalytic domain, FDH-coupled NADH fluorescence (FDH is formaldehyde dehydrogenase); Potency, µM (highest dose often 57.1 µM), most hits filed as inhibitors; 230,000 tested, 1.6% active; active = well fitted inhibition curve with a large enough effect, not every such curve was filed as active; inconclusive = small, poorly fitted or top-dose-only effect, or another doubt; inactive = no such curve, though single readings can be large or run the other way; note: nearly all actives have a fitted effect of over 50% in size
RECQ1 inh = RECQ1 (human) helicase inhibition; P46063; RECQ1 DNA unwinding, red fluorescence kinetic read; Potency, µM (top dose mostly 57.3 µM), usual class: inhibitors; 240,000 tested, 0.54% active; AID 2549; note: nearly all actives have a fitted effect of over 30% in size
Target sequence (P46063 whole entry, looked up): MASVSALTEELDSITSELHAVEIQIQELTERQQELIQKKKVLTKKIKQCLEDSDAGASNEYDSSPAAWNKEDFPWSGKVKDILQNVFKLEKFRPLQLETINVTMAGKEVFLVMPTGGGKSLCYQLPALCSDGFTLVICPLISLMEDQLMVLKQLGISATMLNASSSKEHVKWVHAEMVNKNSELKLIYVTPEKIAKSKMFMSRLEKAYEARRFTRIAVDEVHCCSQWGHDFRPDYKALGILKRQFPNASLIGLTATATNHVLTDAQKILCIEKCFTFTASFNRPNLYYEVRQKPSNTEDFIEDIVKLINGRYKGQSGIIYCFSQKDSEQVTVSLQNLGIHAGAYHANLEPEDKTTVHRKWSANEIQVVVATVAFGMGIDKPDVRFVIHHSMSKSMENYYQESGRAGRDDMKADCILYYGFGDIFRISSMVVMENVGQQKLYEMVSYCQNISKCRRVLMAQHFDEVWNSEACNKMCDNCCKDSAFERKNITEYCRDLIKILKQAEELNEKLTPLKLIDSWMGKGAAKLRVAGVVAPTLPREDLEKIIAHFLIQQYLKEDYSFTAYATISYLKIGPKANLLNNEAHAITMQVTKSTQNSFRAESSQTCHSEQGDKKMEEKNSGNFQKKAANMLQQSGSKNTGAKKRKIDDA
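RECQ1T1 50 nM; forked duplex (20 bp + 30-nt ss tails) 200 nM, ATP 2 mM final; pH 8.0, 2 mM MgCl2, 2.5 ug/ml poly(dI-dC); 15 min compound preincubation; discontinuous kinetic read over 2 h at RT.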
TDP1 block = blocks human tyrosyl-DNA phosphodiesterase 1; Q9NUW8; recombinant TDP1, AlphaScreen DNA substrate cleavage; Potency, µM (highest dose often 130 µM), most hits filed as inhibitors; 350,000 tested, 0.28% active; AID 485290; note: nearly all actives have a fitted effect of over 40% in size
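Recombinant E. coli-expressed Tdp1 (1 nM) preincubated with compound 15 min at RT, then 5'-biotin/3'-phosphotyrosine-FITC DNA substrate (15 nM) added for 5 min. AlphaScreen beads (10 ug/ml) added, 10 min RT; tyrosine-FITC cleavage read as signal loss.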
BLM inh = Bloom syndrome helicase (human) inhibition; AID 2528; recombinant BLM DNA unwinding, fluorescence dequenching; Potency, µM (top dose mostly 56.1 µM), actives largely listed as inhibitors; 350,000 tested, 0.2% active; note: nearly all actives have a fitted effect of over 35% in size
Large screens that a line does not name were inactive; ! = not confirmed by another sample. Unless noted, calls come from the whole dose curve; as a rule, active = well fitted curve in the direction sought with a large enough effect; inconclusive = small, poorly fitted or top-dose-only effect, or another doubt; inactive = no such curve, though single readings can be large; an effect the other way counts as inactive or inconclusive.

CC1CCN(CC(=O)Nc2ccc(S(=O)(=O)N3CCCCC3)cc2)CC1	none (no result: KDM4E inh, RECQ1 inh)
Cc1cc2c(s1)c1cnn(Cc3cccc(Cl)c3)c(=O)c1n2C	none (no result: APE1 inh, GCN5L2 inh, KDM4E inh, RECQ1 inh, BLM inh)
O=C(COC(=O)/C=C/c1ccc(F)cc1)NCc1ccco1	APE1 inh inconclusive
Cc1ccc(NS(=O)(=O)c2cc3c(cc2-c2ccsc2)NC(=O)CO3)cc1C	none (no result: APE1 inh, GCN5L2 inh, KDM4E inh, RECQ1 inh, BLM inh)
O=C(c1ccco1)N1CCN(C(=O)c2cc(-c3ccccn3)nc3ccccc23)CC1	none
c1coc(-c2nc3c4c5c(sc4ncn3n2)CCCC5)c1	APE1 inh inconclusive
CCCC[C@H](NC(=O)[C@H](CO)NC(=O)[C@H](Cc1ccc(O)cc1)NC(=O)[C@H](CO)NC(C)=O)C(=O)N[C@@H](CCC(=O)O)C(=O)N[C@@H](Cc1cnc[nH]1)C(=O)N[C@H](Cc1ccccc1)C(=O)N[C@@H](CCCNC(=N)N)C(=O)N[C@@H](Cc1c[nH]c2ccccc12)C(=O)NCC(=O)N[C@@H](CCCCN)C(=O)N1CCC[C@H]1C(=O)N[C@H](C(N)=O)C(C)C	none (no result: KDM4E inh)
O=C(O)c1cc(O)c2c(c1)[C@@H]([C@H]1c3cc(C(=O)O)cc(O)c3C(=O)c3c(O[C@@H]4O[C@H](CO)[C@@H](O)[C@H](O)[C@H]4O)cccc31)c1cccc(O[C@@H]3O[C@H](CO)[C@@H](O)[C@H](O)[C@H]3O)c1C2=O	APE1 inh 0.067µM, GCN5L2 inh 0.63µM (no result: KDM4E inh, RECQ1 inh, TDP1 block, BLM inh)
O=C(CNC1CCCC1)Nc1ccc(N2CCCCCC2)cc1	KDM4E inh 8.9µM
Cc1nn(-c2ccccc2)c(-n2cccc2)c1C(=O)NCCc1ccc(Cl)cc1	none (no result: APE1 inh, KDM4E inh, RECQ1 inh)
CCCOCc1ccc(O)c2ncccc12	KDM4E inh 14µM (no result: TDP1 block)
CCOC(=O)C1=C(CSc2nc(CC)c(C)cc2C#N)OC(N)=C(C#N)C1c1ccccc1 (stereo unspecified)	none
Cc1ccc(S(=O)(=O)N2CCCCC2)cc1NC(=O)Cc1cccs1	none (no result: KDM4E inh, RECQ1 inh, BLM inh)
OC[C@@H]1[C@@H](c2ccc(Cl)cc2)C(c2cccc(Cl)c2)=NN1c1ccccc1	GCN5L2 inh 28.2µM!, TDP1 block 39.8µM! (no result: KDM4E inh)
COc1ccc2c(c1OC)C(=O)N1C2SC(C)(C)[C@H]1C(=O)NC1CCCC1 (stereo partly specified)	GCN5L2 inh 32µM (no result: KDM4E inh, RECQ1 inh, TDP1 block)
O=c1oc2c(CN3CCN(CCO)CC3)c(O)ccc2cc1-c1ccccc1	GCN5L2 inh 31.6µM (no result: APE1 inh, KDM4E inh, RECQ1 inh)
CSc1nn(Cc2ccc(F)cc2)c(N)c1S(=O)(=O)c1ccc(Cl)cc1	none (no result: APE1 inh, KDM4E inh, RECQ1 inh)
COc1ccc2nc3cc(Cl)ccc3c(Nc3cc(CN4CCCC4)c(O)c(CN4CCCC4)c3)c2n1	APE1 inh 15µM, BLM inh inconclusive (no result: KDM4E inh, RECQ1 inh, TDP1 block)
Cc1c(C)c2c(OCC(=O)N3CCC(C(=O)O)CC3)cc3c(c2oc1=O)CCC(C)(C)O3	GCN5L2 inh 16µM (no result: KDM4E inh, RECQ1 inh, TDP1 block)
CC(=O)N(C[C@@H](O)CO)c1c(I)c(C(=O)NC[C@@H](O)CO)c(I)c(C(=O)NC[C@@H](O)CO)c1I	GCN5L2 inh 10µM
C[C@@H]1O[C@H](O[C@@H]2C(O)[C@H](O)[C@@H](CO)O[C@H]2Oc2cc(O)c3c(=O)cc(-c4ccc(O)cc4)oc3c2)[C@H](O)[C@H](O)[C@H]1O (stereo partly specified)	none (no result: KDM4E inh)
Oc1ccc2ccccc2c1C=NCc1ccccc1	KDM4E inh inconclusive
CN(C)C(=O)c1ccc(NC(=O)c2cc(-c3ccco3)nc3ccccc23)cc1	none (no result: KDM4E inh, RECQ1 inh)
COc1c(C)c2c(c(O)c1C/C=C(\C)CCC(=O)OCCN1CCOCC1)C(=O)OC2	none (no result: GCN5L2 inh, KDM4E inh, RECQ1 inh, TDP1 block, BLM inh)
Cc1[nH]n(-c2ccccc2)c(=S)c1C=Nc1cccc([N+](=O)[O-])c1	GCN5L2 inh 10µM, KDM4E inh 5.6µM
Oc1ccc(/C=N/Nc2cc(N3CCOCC3)nc(N3CCOCC3)n2)cc1O	KDM4E inh 28µM
CC1=CC2(O)OCCN(CCO)C2=CC1=O (stereo unspecified)	APE1 inh inconclusive, KDM4E inh 25µM, RECQ1 inh 25µM, BLM inh inconclusive (no result: TDP1 block)
CN[C@@H](CCCN=C(N)N)C(=O)N[C@@H](CCCCN)C(=O)N1CCC[C@H]1C(=O)N[C@@H](Cc1c[nH]c2ccccc12)C(=O)N[C@H](C(=O)N[C@H](CC(C)C)C(=O)O)C(C)(C)C	none (no result: KDM4E inh)
CS(=O)(=O)c1ccc(C(=O)OCC(=O)N2CCc3ccccc32)cc1[N+](=O)[O-]	none (no result: APE1 inh, GCN5L2 inh, KDM4E inh, RECQ1 inh, BLM inh)
Cc1cc(N/N=C/c2c(O)ccc3ccccc23)nc(-c2ccccc2O)n1	KDM4E inh 14.1µM
O=C1/C(=C\c2cc([N+](=O)[O-])ccc2O)SC(=S)N1Cc1ccc(Cl)cc1	APE1 inh inconclusive, BLM inh 31.6µM (no result: KDM4E inh, RECQ1 inh, TDP1 block)
CC(C)(C)n1ncc2c(=O)n(Cc3ccc(OC(F)(F)F)cc3)cnc21	none (no result: GCN5L2 inh, KDM4E inh, RECQ1 inh, TDP1 block, BLM inh)
Cc1ccc(/C=C/C(=O)N2CC(=O)Nc3ccccc32)o1	GCN5L2 inh 22µM, KDM4E inh inconclusive
Oc1ccc(CNc2ccccc2F)c2cccnc12	KDM4E inh 7.9µM
Cc1ccc(/C=C2/NC(=O)N(Cc3ccccc3)C2=O)o1	APE1 inh inconclusive, GCN5L2 inh inconclusive, KDM4E inh 11µM
NC(=O)c1sc2nc3c(c(-c4ccco4)c2c1N)CCCC3	none (no result: TDP1 block)
